Compound activity: PubChem BioAssay, several laboratories
In the library only some 1.2% were active in any assay of this set; here they are far more common.
NCOA1 inh – human NCOA1 inhibition. HEK293 GAL4-SRC1 luciferase reporter, luminescence. inhibition, % at 3.6 µM. 360,000 compounds, 0.12% hits. AID 588354;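 active means inhibition above the campaign mean plus 3 SD, with each screening campaign given its own cutoff, cut at about 60% in these data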;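 further: 0% = DMSO treated cells and 100% = gossypol at 36 µM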
Shn3 inh set2 – reduces Shn3 3'UTR luciferase signal in osteoblasts | Clone20 osteoblast Shn3 3'UTR firefly luciferase, 24 h | inhibition, % at 12.5 µM | 360,000 compounds, 0.52% hits | AID 588674;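 active means mean inhibition of at least 75% with every replicate also reaching 75%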;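 further: 0% = median of neutral control wells and 100% = pilot-screen positive control compound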
SRC2 inh – human SRC2 (NCOA2) inhibition; HEK293 GAL4-SRC2 luciferase reporter, luminescence; inhibition, % at 9 µM; 370,000 compounds, 0.17% hits;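 active means inhibition above the mean inhibition of all tested compounds plus 3 SD, set per campaign, cut at about 52% in these data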;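 further: 0% = DMSO treated cells and 100% = cells given Gossypol at 36 µM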
Target sequence (Q15596 whole entry, looked up, the tested form may be a part): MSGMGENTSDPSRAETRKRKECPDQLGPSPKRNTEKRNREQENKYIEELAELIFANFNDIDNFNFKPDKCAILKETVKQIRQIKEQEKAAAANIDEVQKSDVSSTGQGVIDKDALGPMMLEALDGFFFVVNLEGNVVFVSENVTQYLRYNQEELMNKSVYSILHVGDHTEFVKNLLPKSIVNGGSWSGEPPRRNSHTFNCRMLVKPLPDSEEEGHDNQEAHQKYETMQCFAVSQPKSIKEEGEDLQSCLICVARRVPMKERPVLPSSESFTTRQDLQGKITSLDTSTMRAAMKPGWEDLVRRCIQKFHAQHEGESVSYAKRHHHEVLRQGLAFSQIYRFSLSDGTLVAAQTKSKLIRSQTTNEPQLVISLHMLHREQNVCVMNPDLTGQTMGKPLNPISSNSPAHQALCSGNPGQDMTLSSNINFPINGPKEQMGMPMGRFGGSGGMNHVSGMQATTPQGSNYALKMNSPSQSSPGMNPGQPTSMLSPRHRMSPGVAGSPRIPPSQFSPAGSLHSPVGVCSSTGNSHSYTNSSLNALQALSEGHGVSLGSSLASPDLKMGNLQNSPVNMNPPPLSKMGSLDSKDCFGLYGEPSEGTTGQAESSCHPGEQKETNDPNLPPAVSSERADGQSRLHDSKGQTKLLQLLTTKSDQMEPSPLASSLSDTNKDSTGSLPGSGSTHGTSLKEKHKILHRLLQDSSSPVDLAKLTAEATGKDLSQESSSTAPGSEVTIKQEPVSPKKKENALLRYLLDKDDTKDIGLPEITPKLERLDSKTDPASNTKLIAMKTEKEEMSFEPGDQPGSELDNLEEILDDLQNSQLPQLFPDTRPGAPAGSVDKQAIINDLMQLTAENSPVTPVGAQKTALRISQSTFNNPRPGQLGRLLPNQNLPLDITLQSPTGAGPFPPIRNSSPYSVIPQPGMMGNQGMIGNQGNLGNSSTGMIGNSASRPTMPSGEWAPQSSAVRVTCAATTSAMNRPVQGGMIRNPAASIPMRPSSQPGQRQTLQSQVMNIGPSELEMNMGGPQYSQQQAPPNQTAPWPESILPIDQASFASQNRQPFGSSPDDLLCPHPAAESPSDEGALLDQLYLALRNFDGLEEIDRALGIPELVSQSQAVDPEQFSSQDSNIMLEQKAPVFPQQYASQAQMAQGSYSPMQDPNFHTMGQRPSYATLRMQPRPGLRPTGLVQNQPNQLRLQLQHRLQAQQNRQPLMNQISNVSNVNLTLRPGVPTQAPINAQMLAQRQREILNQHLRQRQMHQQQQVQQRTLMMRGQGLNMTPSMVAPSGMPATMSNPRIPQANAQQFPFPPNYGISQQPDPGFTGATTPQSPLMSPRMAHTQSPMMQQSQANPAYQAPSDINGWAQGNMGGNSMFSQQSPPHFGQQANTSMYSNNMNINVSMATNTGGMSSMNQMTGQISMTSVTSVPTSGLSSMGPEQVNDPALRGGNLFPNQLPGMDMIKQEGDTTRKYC
NCOA3 inh – inhibits human SRC3 coactivator; Q9Y6Q9; HEK293 GAL4-SRC3 luciferase reporter, luminescence; inhibition, % at 3.6 µM; 360,000 compounds, 0.17% hits; AID 588352;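 active means inhibition above a per-campaign cutoff, the mean of all compounds plus 3 SD, cut at about 60% in these data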;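 further: 0% = DMSO-treated cells and 100% = gossypol-treated cells at 36 µM; higher means less SRC3-driven luciferase light from the GAL4 reporter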
NR5A2 inv ag – suppresses constitutive activity of human LRH-1. O00482. HEK293T StAR-luciferase reporter, LRH-1 transfected, 24 h. inhibition, % at 3.6 µM. 360,000 compounds, 0.13% hits;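 active means inhibition above the mean inhibition of all tested compounds plus 3 SD, cut at about 73% in these data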;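 further: 0% = DMSO wells and 100% = reporter-only cells lacking LRH-1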
EBV LMP1 NFkB – Epstein-Barr LMP1 NF-kappaB reporter inhibition | inhibition, % at 12.5 µM | AID 504558 | LMP1-induced NF-kappaB luciferase reporter cells, luminescence | 350,000 compounds, 0.69% hits; in the data active means inhibition above about 41%;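 further: 0% = neutral control wells and 100% = reference inhibitor control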
Numbers without * were called inactive.

What do the screens show for `CC(C)[C@H](NC(=O)c1ccco1)C(=O)N1CCC[C@H]1C(=O)NCc1ccccc1`?
SRC2 inh: 3

How did Nc1nonc1C(=O)NCCNCc1cc(Br)ccc1OCc1ccccc1F do in these assays?
NCOA1 inh: 3; Shn3 inh set2: 85*; SRC2 inh: 17; NCOA3 inh: 15; NR5A2 inv ag: 12; EBV LMP1 NFkB: 3

Results for O=C(Oc1c(CN2CCOCC2)cc(Cl)c2cccnc12)c1ccc(F)cc1 ?
NCOA1 inh: 2; Shn3 inh set2: 60; SRC2 inh: -3; NCOA3 inh: 32; NR5A2 inv ag: 27; EBV LMP1 NFkB: 58*

What do the screens show for `CCOC(=O)Cn1cc(/C=C/[N+](=O)[O-])c2ccccc21`?
NCOA1 inh: -5; Shn3 inh set2: -22; SRC2 inh: 4; NCOA3 inh: 16; NR5A2 inv ag: 13; EBV LMP1 NFkB: 5

What do the screens show for `CNc1c2cccc(C)c2nc2c(C(=O)NCCN(C)C)cccc12`?
NCOA1 inh: inactive; Shn3 inh set2: 97*; SRC2 inh: -333; NCOA3 inh: inactive; NR5A2 inv ag: 46; EBV LMP1 NFkB: 91*

Results for Cc1nnc(N2CCOCC2)c2nn(-c3ccccc3)c(C)c12 ?
NCOA1 inh: 10; Shn3 inh set2: -21; SRC2 inh: 1; NCOA3 inh: 9; NR5A2 inv ag: 1; EBV LMP1 NFkB: 0

Results for COc1ccc(C)cc1NS(=O)(=O)c1ccc(-c2cnc(C3CC3)o2)cc1 ?
NCOA1 inh: 13; Shn3 inh set2: 90*; SRC2 inh: 52; NCOA3 inh: 21; NR5A2 inv ag: 43; EBV LMP1 NFkB: 15

What do the screens show for `CCOC(=O)[C@]12CCCC=C1N(Cc1ccc(OC)cc1)C(=O)[C@@H]2CC(=O)N1CCN(C(=O)c2ccco2)CC1`?
SRC2 inh: 3

How did COCC(=O)Nc1c(C(=O)Nc2ccc3c(c2)OCO3)oc2ccccc12 do in these assays?
NCOA1 inh: -26; Shn3 inh set2: -75; SRC2 inh: -22; NCOA3 inh: -64; NR5A2 inv ag: -8; EBV LMP1 NFkB: -23

How did CC(=O)c1cccc(NC(=O)CSc2nc3ccccc3c(=O)n2CCCN2CCOCC2)c1 do in these assays?
NCOA1 inh: -4; Shn3 inh set2: 6; SRC2 inh: -31; NCOA3 inh: 9; NR5A2 inv ag: -13; EBV LMP1 NFkB: 0

What do the screens show for `O=S(=O)(NC1c2cccc3cccc(c23)C1Sc1ncccn1)c1ccccc1` (stereo unspecified)?
NCOA1 inh: 1; Shn3 inh set2: -12; SRC2 inh: 8; NCOA3 inh: -17; NR5A2 inv ag: 17; EBV LMP1 NFkB: 61*

What do the screens show for `CC(=O)NC(CCS(C)(=O)=O)C(=O)Nc1ccccc1` (stereo unspecified)?
NCOA1 inh: -5; Shn3 inh set2: -21; SRC2 inh: 7; NCOA3 inh: 7; NR5A2 inv ag: 19; EBV LMP1 NFkB: 4

What do the screens show for `O=C(CCl)Nc1c(C(=O)Nc2ccc3c(c2)OCCO3)oc2ccccc12`?
NCOA1 inh: -46; Shn3 inh set2: 95*; SRC2 inh: 0; NCOA3 inh: -5; NR5A2 inv ag: -45; EBV LMP1 NFkB: -46

Results for C=CCN(CC#Cc1ccccc1)Cc1ccc2c(c1)OCO2 ?
SRC2 inh: 3

What do the screens show for `CCOC(=O)c1ccc(N=CC2=C(O)CC(C)(C)CC2=O)cc1`?
NCOA1 inh: -9; Shn3 inh set2: 13; SRC2 inh: 4; NCOA3 inh: 4; NR5A2 inv ag: -21; EBV LMP1 NFkB: -12

What do the screens show for `Cc1ccc(OCC(=O)c2cc(C)n(CC(F)(F)F)c2C)c([N+](=O)[O-])n1`?
NCOA1 inh: -24; Shn3 inh set2: -10; SRC2 inh: 2; NCOA3 inh: -4; NR5A2 inv ag: 3; EBV LMP1 NFkB: 0

What do the screens show for `CC1=NN(c2nc(N)nc(/C(C#N)=C/c3ccc([N+](=O)[O-])o3)n2)C(C)(C)C1`?
NCOA1 inh: -50; Shn3 inh set2: 98*; SRC2 inh: 29; NCOA3 inh: -7; NR5A2 inv ag: 9; EBV LMP1 NFkB: 0

How did O=C1N(c2ccccc2)C[C@@H]2C[C@@H](c3cc4ccccc4o3)N3CCC[C@@]123 do in these assays?
NCOA1 inh: 90*; Shn3 inh set2: 97*; SRC2 inh: 54*; NCOA3 inh: 88*; NR5A2 inv ag: 95*; EBV LMP1 NFkB: 90*

How did Oc1c(Cl)cc(CN2CCCCC2)c2cccnc12 do in these assays?
NCOA1 inh: -4; Shn3 inh set2: 84; NCOA3 inh: -10; NR5A2 inv ag: 22; EBV LMP1 NFkB: 63*

Results for CN(C)c1ncnc2[nH]ncc12 ?
NCOA1 inh: 9; Shn3 inh set2: 0; SRC2 inh: -7; NCOA3 inh: 1; NR5A2 inv ag: -9; EBV LMP1 NFkB: -3

What do the screens show for `COC(=O)[C@H](C(C)C)N(CCc1cn(CC2CCCCC2)nn1)S(=O)(=O)c1ccccc1Br`?
SRC2 inh: 12

How did O=C(O)c1cccc(N/N=C/c2sc(N3CCOCC3)nc2-c2ccccc2)c1 do in these assays?
NCOA1 inh: -121; Shn3 inh set2: -29; SRC2 inh: -64; NCOA3 inh: -75; NR5A2 inv ag: -89; EBV LMP1 NFkB: -35

How did Cc1ccc(-c2cc(C(=O)NCCCN3CCOCC3)no2)cc1 do in these assays?
NCOA1 inh: 26; Shn3 inh set2: 21; SRC2 inh: 56*; NCOA3 inh: 21; NR5A2 inv ag: 18; EBV LMP1 NFkB: 8

Results for CC[n+]1c(/C=C2\Sc3ccccc3N2C)ccc2cccc(C)c21 ?
NCOA1 inh: 29; Shn3 inh set2: 89*; SRC2 inh: -56; NCOA3 inh: 55; NR5A2 inv ag: 84*; EBV LMP1 NFkB: -14

What do the screens show for `O=C1CC(c2ccco2)Cc2nc(Nc3nc(-c4ccccc4)c4ccccc4n3)ncc21` (stereo unspecified)?
NCOA1 inh: -3; Shn3 inh set2: -2; SRC2 inh: 11; NCOA3 inh: -3; NR5A2 inv ag: 1; EBV LMP1 NFkB: 77*

What do the screens show for `Cc1cccc(C)c1N1C(=O)CCC(C)(C)C1=O`?
NCOA1 inh: -11; Shn3 inh set2: -14; SRC2 inh: -1; NCOA3 inh: -15; NR5A2 inv ag: 6; EBV LMP1 NFkB: 50*

How did Nc1ccc(-c2nc3ccc(N)cc3[nH]2)cc1 do in these assays?
NCOA1 inh: -43; Shn3 inh set2: -30; SRC2 inh: -31; NCOA3 inh: -26; NR5A2 inv ag: -25; EBV LMP1 NFkB: -4

How did Cc1ccc2[nH]c(O)c(N=Nc3ccccc3[N+](=O)[O-])c2c1 do in these assays?
NCOA1 inh: -28; Shn3 inh set2: -17; SRC2 inh: -4; NCOA3 inh: -1; NR5A2 inv ag: 8; EBV LMP1 NFkB: -9

How did CC(C)(C)C(=O)NC(=S)NNC(=O)c1sc2ccccc2c1Cl do in these assays?
NCOA1 inh: 27; Shn3 inh set2: 91*; NCOA3 inh: 40; NR5A2 inv ag: 29; EBV LMP1 NFkB: 57*

Results for COc1ccc2c(c1)CN1C(=O)N(Cc3ccc(F)cc3)S(=O)(=O)CC21 (stereo unspecified) ?
SRC2 inh: 10

Results for CCCCN1CCN(C(=O)c2ccc(CNC(=O)c3cccc(Br)c3)cc2)CC1 ?
SRC2 inh: -19

What do the screens show for `O=C(N/N=C/c1cc(Br)ccc1O)c1ccccc1Cl`?
NCOA1 inh: 15; Shn3 inh set2: 42; SRC2 inh: 10; NCOA3 inh: 25; NR5A2 inv ag: 7; EBV LMP1 NFkB: 51*

Results for CC(=O)Nc1c(Br)cc2c(c1Br)C(=O)c1ccccc1-2 ?
NCOA1 inh: -26; Shn3 inh set2: 0; SRC2 inh: -8; NCOA3 inh: -4; NR5A2 inv ag: 16; EBV LMP1 NFkB: 5
